The text below walks through data of PubChem BioAssay (Tox21).

Where “and” joins values, the source holds several entries; their conditions need not be identical. Equal values may be shown once. Inconclusive results are not listed. A structure can be active in one record and inactive in another. Calls of active or inactive are those of the source. The call rests on the fitted dose curve; in most records, active means well fitted cell-killing curve with a large enough effect in the repeat runs; inconclusive means weak or mixed curves, or effect the other way; inactive means no such curve, though single readings can be large or run the other way.
On the % scale 0 is the no-effect control and ±100 the full control effect; potency means the concentration at half of the fitted maximal effect.

This assay is described as follows: qHTS assay for identifying genotoxic compounds that show differential cytotoxicity against isogenic chicken DT40 cell lines with known DNA damage response pathways - Rev3 mutant cell line (AID 743014). Further: nearly all actives have a fitted effect of over 55% in size. The conditions noted are these: chicken DT40 Rev3-/- viability, CellTiter-Glo, 40 h; series mostly up to 68.4 µM. An excerpt: National Center for Advancing Translational Sciences [NCATS]
NIH Chemical Genomics Center [NCGC]
U.S. Environmental Protection Agency [EPA]
National Institutes of Environmental Health Sciences [NIEHS]
National Toxicology Program [NTP]
U.S. Food and Drug Administration [FDA]
DNA repair pathways play a critical role in cellular homeostasis by repairing DNA damage induced by endogenous processes and xenobiotics. Isogenic chicken DT40 cell lines deficient in different DNA repair pathways can be used to identify genotoxic compounds and aid in characterizing the nature of the DNA damage induced. Two DNA repair-deficient cell lines with disrupted genes, Rad54/Ku70 or Rev3, were used to screen the Tox21 10K compound library. Possible genotoxicity was based on the presence of a significant increase in cytotoxicity in one or more of the DNA repair-deficient cell lines compared to that observed in the parental DNA repair-proficient cell line. CellTiter Glo viability assay (Promega, Madison, WI) was used to measure cell viability in these cells after compound treatment. This assay includes the data from the Rev3 mutant cell line.
Tox21 Assay Protocol Summary:
300 DT40 mutant cells in 5 uL/well were dispensed into white, solid-bottom 1536-well plates using a Multidrop Combi (ThermoFisher Scientific, Waltham, MA) dispenser. After the assay plates were incubated at 37 C/5% CO2 for approximately 0.5 hour, 23 nL of compounds dissolved in DMSO, positive controls or DMSO only was transferred into the assay plate by a pintool work station (Kalypsys, San Diego, CA). The assay plates were incubated at 37 C/5% CO2 for 40 hours. After 5 uL per well of CellTiter-Glo reagent was added into each well of the assay plates, the plates were incubated for 30 min at room temperature and the luminescence intensity of the plates was measured using a ViewLux (PerkinElmer, Shelton, CT) plate reader.
A general note: Quantitative high-throughput screening tests each substance at several concentrations.
In the case of `Oc1ccc(Nc2ccccc2)cc1`, the Potency was 6.11 µM (active). The same measure, in the same setting: then `CCCCCCCCCCCCCCCCBr`, with “inactive”; and `COC(=O)[C@@H]1CC2=CC(=O)CC[C@]2(C)[C@@]23O[C@@H]2C[C@@]2(C)[C@@H](CC[C@@]24CCC(=O)O4)[C@H]13`, with “inactive”.

Consider `C[C@@H]1C[C@H]2[C@@H]3CCC4=CC(=O)C=C[C@]4(C)[C@@]3(F)[C@@H](O)C[C@]2(C)[C@@]1(O)C(=O)CO`, for which the Potency was 0.553 µM (active). Take `O=C(CCCN1CCN(c2ccc(F)cc2)CC1)NC1c2ccccc2CSc2ccccc21` (stereo not given): the Potency was 26.6 µM (active). Regarding `CCC(=O)Oc1ccc(/C(CC)=C(\CC)c2ccc(OC(=O)CC)cc2)cc1`, the Potency was 54.5 µM (active). Take `CC(C)(C)C(=O)C(Oc1ccc(Cl)cc1)n1ccnc1` (stereo not given): the Potency is 26.6 µM (active).

On to `CNC(=S)NC`, for which the Potency was 43.3 µM (active). Take `COCCOC(=O)C1=C(C)NC(C)=C(C(=O)OC/C=C/c2ccccc2)C1c1cccc([N+](=O)[O-])c1` (stereo not given): the Potency is 11.9 µM (active).

Turning to `O=c1[nH]c2ccc(S(=O)CCN3CCC(Cc4ccc(F)cc4)CC3)cc2o1` (stereo not given), the Potency is 4.33 µM (active). Regarding `O=C(CS)OCCOC(=O)CS`, the Potency was 68.6 µM (active).

Regarding `CCCCCCCC/C=C\CCCCCCCC(=O)OC`, the Potency entry is “inactive”. On the same count and under the same terms, the value for `O=C(O)c1cccnc1C(=O)O` was “inactive”; that for `CC1CC(O)CC(C)(C)C1` (stereo not given) was “inactive”. In the case of `CCCOCCOCCO`, the Potency entry is “inactive”.

`CC1(C)C(=O)N(Br)C(=O)N1Cl`: the Potency was 61.1 µM (active). As for `CCOC(=O)CC(=O)C(=O)OCC`, the Potency result was “inactive”. `Cc1occc1C(=O)Nc1ccc(C(=O)N2CCC(F)(F)/C(=C\C(=O)N3CCC(N4CCCCC4)CC3)c3ccccc32)cc1`: the Potency result was “inactive”. Turning to `CC(C)CCCCCOC(=O)CCCCC(=O)OCCCCCC(C)C`, the Potency was 61.1 µM (active). Still for that read-out and setting: the value for `CC(C)c1nnc2ccc(-c3ocnc3-c3cc(F)ccc3F)cn12` was 21.7 µM (active); that for `N#C/C(=C1/SC[C@@H](c2ccc(Cl)cc2Cl)S1)n1ccnc1` was 26.6 µM (active) and 29.8 µM (active); that for `CC(C)C(=O)O` was “inactive”. On the same count and under the same terms, then `CN(C)CCOC1=Cc2ccccc2Sc2ccc(Cl)cc21`, with 6.68 µM (active); and `CCOc1cc(N)c(Cl)cc1C(=O)NCC1CN(Cc2ccc(F)cc2)CCO1` (stereo not given), with 11.9 µM (active); and `COc1cc2ncnc(Nc3ccc(F)c(Cl)c3)c2cc1OCCCN1CCOCC1`, with 26.6 µM (active).

As for `CCCC1C(CC)=CC(CC)=CN1c1ccccc1` (stereo not given), the Potency is 2.17 µM (active). Take `C=CC(C)(O)CCCC(C)CCCC(C)CCCC(C)C` (stereo not given): the Potency entry is “inactive”. As for `COc1ccc(CCC(=O)c2c(O)cc(O[C@@H]3O[C@H](CO)[C@@H](O)[C@H](O)[C@H]3O[C@@H]3O[C@@H](C)[C@H](O)[C@@H](O)[C@H]3O)cc2O)cc1O`, the Potency result is “inactive”. Regarding `[O]=[Bi]`, the activity, negative = cytotoxicity is 0.555% [at 8.53 µM] (inactive). For the compound `CCC(C(=O)OCCOCCN(CC)CC)c1ccccc1` (stereo not given), the Potency is 10.6 µM (active).

As for `CCOC(=O)C(C)Oc1ccc(Oc2nc3ccc(Cl)cc3o2)cc1` (stereo not given), the Potency was 68.6 µM (active). For the compound `CCCCC(=O)O[C@]1(C(=O)CO)CC[C@H]2[C@@H]3CCC4=CC(=O)CC[C@]4(C)[C@H]3[C@@H](O)C[C@@]21C`, the Potency entry is “inactive”. Same read-out and setting: then `C=C(C)C(=O)OCCOC(=O)CC(C)=O`, with “inactive”; and `Cc1cc(O)c(C(C)C)cc1Cl`, with “inactive and 61.1 µM (active)”. On the same count and under the same terms, the value for `O=C(Nc1ccccc1)Nc1ccccc1` was 48.8 µM (active); that for `Cc1nccn1-c1ccc(Sc2cccc(C3(C(N)=O)CCOCC3)c2)cc1` was 1.54 µM (active); that for `CCCC(=O)O[C@]1(C(=O)COC(=O)CC)CC[C@H]2[C@@H]3CCC4=CC(=O)CC[C@]4(C)[C@H]3[C@@H](O)C[C@@]21C` was “inactive”. Same read-out and setting: the value for `CC(C)OCC1CO1` (stereo not given) was “inactive”. On to `C=CCCCCCCCCCCCCCCCC`, for which the activity, negative = cytotoxicity was 2.07% [at 8.53 µM] (inactive). For the compound `Nc1nccs1`, the Potency result was “inactive”.
